# Compound activity: PubChem, National Center for Advancing Translational Sciences (NCATS)
# This is a sample that favours compounds with a hit; in the whole collection about 19% have one here.
# HT1080 IDH1KD tx: toxicity to HT-1080 IDH1 knockdown cells (counter line); HT-1080 IDH1 knockdown viability, ATP luminescence, 48 h; Potency, µM (series often up to 46.1 µM), for the others: top-dose activity, negative = toxicity, actives largely listed as cytotoxic; 360,000 tested, 2% active; AID 686971;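 further: potency means the concentration at half of the fitted maximal effect; 0% = DMSO wells and -100% = cell-free medium wells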
#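 After a 2 h attachment period, IDH1KD HT-1080 cells took pin-transferred compound for 48 h at 37 °C; ATP-based luminescence after 10 min room-temperature reagent incubation reported viability.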
# TDP1 cell CPT: DT40-hTDP1 cell growth loss with CPT. chicken DT40 Tdp1-/-;hTDP1 cells + 20 nM CPT, ATP luminescence, 48 h. Potency, µM (doses to about 46.2 µM), inactives show top-dose activity change, negative = growth inhibition, usual class: inhibitors. 420,000 tested, 12% active; further: potency means the concentration at half of the fitted maximal effect; nearly all actives have a fitted effect of over 55% in size
#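 Cell growth measured by CellTiter-Glo luminescence after a minimum 48 h, 37 C compound exposure with 20 nM CPT in Tdp1-knockout DT40 cells stably expressing hTDP1, seeded 400/well; qHTS titration format.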
# IL-1B inflam inh: blocks inflammasome-driven IL-1 beta release; activity change, % at 57.5 µM; THP-1 LPS/ATP IL-1B secretion, AlphaLISA, 16 h; hits give low values; 360,000 tested, 4.7% active; in the data active means activity change below about -50%; inconclusive means mostly about -30% to -49%
#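 THP-1 cells pretreated 1 hr with compounds (up to 57.5 uM final), then stimulated with LPS (250 ng/mL final) plus ATP (1.25 mM final); secreted IL-1B measured by AlphaLISA after 16 hr, decreased signal indicating inhibition.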
# HT1080NT lethal: kills 2HG-producing HT-1080-NT fibrosarcoma cells; HT-1080-NT fibrosarcoma viability, CellTiter-Glo ATP luminescence, 48 h; Potency, µM (series often up to 46.1 µM), inactives show at the highest dose activity, negative = less viability, usual class: cytotoxic; 360,000 tested, 1.6% active;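 further: NT is the 2HG producing partner of a matched IDH1 knockdown line; potency means the concentration at half of the fitted maximal effect; 0% = DMSO-treated cells and -100% = media-only wells without cells; nearly all actives have a fitted effect of over 55% in size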
#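 A 48-hour cytotoxicity screen used HT-1080-NT cells plated 2 hours before compound delivery. ATP-based CellTiter-Glo luminescence measured viability, normalized to DMSO and no-cell controls.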
# DT40 TDP1 no CPT: qHTS for Inhibitors of human tyrosyl-DNA phosphodiesterase 1 (TDP1): qHTS in cells in absence of CPT. DT40 Tdp1-/- hTDP1 cells, no CPT, ATP luminescence, 48 h. Potency, µM (doses to about 46.2 µM), for the others: at the highest dose activity change, negative = growth inhibition, hits mostly inhibitors. 420,000 tested, 15% active; further: potency means the concentration at half of the fitted maximal effect; nearly all actives have a fitted effect of over 55% in size
#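 Cells were dispensed at 400 per well, compounds added by pin tool, plates incubated ≥48 hr at 37 °C, then CellTiter-Glo added for 30 min at room temperature before luminescence reading. Line: DT40 Tdp1-/- complemented with hTDP1; camptothecin omitted.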
# Active calls of the source: *; ? = inconclusive; . = no result shown; [ ] = dose if it differs, or a comment. Unless noted, the call rests on the fitted dose curve; in most records, active means well fitted curve in the direction sought with a large enough effect; inconclusive means small, poorly fitted or top-dose-only effect, or another doubt; inactive means no such curve, though single readings can be large; an effect the other way counts as inactive or inconclusive. Unless noted, on the % scale 0 is the no-effect control and ±100 the full control effect.
SMILES,HT1080 IDH1KD tx,TDP1 cell CPT,IL-1B inflam inh,HT1080NT lethal,DT40 TDP1 no CPT
C[C@]12c3[nH]c4cc(-c5ccco5)ccc4c3CCN1C(=O)[C@@H](CC(=O)NCC13CC4CC(CC(C4)C1)C3)C[C@@H]2C(=O)N1CCCCC1,?,5.2µM*,?,-28%,6.5µM*
O=C1/C(=C/c2cccc(Br)c2)SC(=S)N1/N=C/c1cc([N+](=O)[O-])ccc1O,-2%,23µM*,-13,3%,?
Cc1ccc(Nc2cc(C)nc(-c3ccccc3)n2)cc1,-8%,?,-98*,-8%,-25%
CCOc1ccc(/C=N/NC(=O)c2ccccc2C)cc1CN1CC2CC(C1)c1cccc(=O)n1C2 (stereo unspecified),-12%,?,28,9%,23µM*
COc1ccc2cc(CO)n(C)c2c1,11%,8.2µM*,27,16%,?
COc1ccc(CCNC(=O)c2cc(-c3ccccc3OC)on2)cc1OC,1%,?,?,7%,21µM*
O=C(N/N=C/c1ccccc1O)C1CC(=O)N(c2ccc(Cl)cc2)C1 (stereo unspecified),3.3µM*,7.3µM*,178,?,3.7µM*
O=C(C[C@H]1C[C@H](C(=O)N2CCOCC2)[C@@]2(CCC3CCCC3)c3[nH]c4ccc(Cl)cc4c3CCN2C1=O)NCC12CC3CC(CC(C3)C1)C2,1%,16µM*,43,1%,21µM*
Clc1ccc(-c2cnc3cccnn23)cc1,-12%,?,10,-15%,?
O=S1(=O)CCO[C@H]2CCCC[C@@H]2N1Cc1cccc(F)c1,.,-29%,.,.,-18%
O=C(NCc1cc(Cl)cc(Cl)c1)c1ccc2nc([C@@H]3O[C@H](CO)[C@H](O)[C@H](O)[C@H]3O)[nH]c2c1,14%,-10%,?,16%,2%
Cc1ccc2[nH]c(=O)c(CN(CCO)Cc3nnnn3Cc3ccco3)cc2c1,.,-29%,.,.,?
CCN(c1cccc(C(F)(F)F)c1)S(=O)(=O)c1ccc2c(c1)CCN2C(=O)C1CC1,?,16µM*,?,-28%,16µM*
O=C(C[n+]1ccccc1)N/N=C/c1cc(Br)cc(Br)c1O,?,8%,85,?,5%
Cc1cccc(N2CCN(C(=O)Cn3ncc4c5ccccc5n(C)c4c3=O)CC2)c1C,.,-14%,.,.,-12%
Nc1ccccc1Nc1cccc(C(F)(F)F)c1,-27%,9%,-157*,-14%,?
O=C(O)c1ccc(N/N=C/c2ccc(-c3ccc(Cl)cc3Cl)o2)cc1,?,16µM*,4,?,?
O=S(=O)(Nc1nc2ccccc2nc1N1CCN(c2ccccc2F)CC1)c1ccc(Cl)cc1,-17%,?,40,-8%,?
COc1cc(OC)c(C2=NOC(C(=O)N3CCCc4ccccc43)C2)cc1Cl (stereo unspecified),3%,13µM*,-25,6%[9.24 µM],?
c1ccc(-c2nnc(OCC3CCCO3)c3ccccc23)cc1 (stereo unspecified),3%,-1%,-1,13%,?
CC1(C(=O)NS(=O)(=O)c2cccc(F)c2)CCN1C(=O)CCC1CCCC1 (stereo unspecified),0%,-4%,30,15%,11%
CCN(CC(=O)Nc1ccc(NC(C)=O)cc1)C(=O)c1cccc(N2C(=O)c3ccccc3C2=O)c1,-2%,-6%,-3,-1%,19%
CN1C(=O)C2(CCCCC2)C1c1ccccc1 (stereo unspecified),12%,2%,28,16%,-10%
CN(CCc1ccccc1)C(=O)c1ccc(NC(=O)Cc2ccc(NC(=O)C3CCN(C(=O)CCc4ccccc4)CC3)cc2)cc1,?,15µM*,23,?,7.3µM*
O=C(CSc1nc2c([nH]c3ccccc32)c(=O)n1-c1ccc(F)cc1)NC1CCCCC1,.,15µM*,.,.,?
COc1ccc2c(c1)O[C@@H](c1cccc(C(F)(F)F)c1)[C@H](OC(=O)Nc1ccc(OC(F)F)cc1)C2=O,-5%,?,-21,0%,21µM*
O=C(NC1CCCC1)c1ccc2c(=O)n(Cc3ccccc3)c(SCc3cccc([N+](=O)[O-])c3)nc2c1,.,-24%,.,.,-20%
